TWEAK-Fn14 inh: inhibitors of TWEAK-Fn14 signaling, primary screen, luciferase reporter cells, uHTS. inhibition, % at 10 µM. AID 1159606, 2016. TWEAK-stimulated Fn14 reporter cells, luciferase luminescence, 8 h. 360,000 compounds, 2% hits; in the data active = inhibition above about 50%
Peg3 promoter: Peg3 promoter-driven luciferase inhibitors, primary screen, cell-based, HeLa, luciferase luminescence. 360,000 compounds, 1.7% hits. inhibition, % at 20 µM. HeLa PEG-Prom luciferase reporter, overnight. AID 588405, 2011;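 active = inhibition of at least 50% at 20 µM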
HIF-2a inh: HIF-2a reporter inhibitors, primary screen, luminescence, 786-0 RCC cells | inhibition, % at 18.8 µM | 786-0 RCC cells HIF-2a reporter, luciferase luminescence, overnight | 360,000 compounds, 0.72% hits;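 active = inhibition of the luminescence signal of 40% or more relative to plate controls, in a single-dose primary screen at 18.75 µM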
TROY signal inh: inhibitors of TROY-driven NF-kB signaling, primary screen, Q293 LMP1-TROYcd cells, NF-kB luciferase, uHTS. 360,000 compounds, 0.98% hits. inhibition, % at 10 µM. AID 1347056, 2019. Q293 LMP1-TROYcd NF-kB luciferase reporter, 4 h;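 active = compounds whose plate-normalised and pattern-corrected inhibition of the luciferase reporter signal at the single screening dose is 50% or more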
KKLEB cytotox: cytotoxicity in KKLEB CF airway cells, primary screen, cytotoxicity control for CF NF-kB inhibitor project, cell-based, uHTS, fluorescence assay plates | KKLEB CF airway cells viability, ATPlite luminescence, overnight; hits give low values; cells stimulated with P. aeruginosa culture filtrate | AID 602141, 2011 | activity change (cytotoxicity), % at 5 µM | 360,000 compounds, 0.36% hits;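 active = corrected activity change at or below -50% at 5 µM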
CF NFkB block: inhibitors of PAF-induced NF-kB signaling, primary screen, cell-based, GFP fluorescence, uHTS; KKLEB NF-kB-GFP reporter, GFP fluorescence overnight; inhibition, % at 5 µM; 360,000 compounds, 0.86% hits; AID 588850, 2011;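 active = at least 50% inhibition at 5 µM, scaled per plate between neutral and stimulator controls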;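 note: PAF is a Pseudomonas aeruginosa culture filtrate used as stimulus; plate controls were PAF-stimulated DMSO wells for no effect and unstimulated DMSO wells for full effect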
* marks the source's active call; other numbers are inactive results; x = no result shown. Compounds with a hit are over-represented: about 4% of the library has one in this group of screens.

SMILES | TWEAK-Fn14 inh | Peg3 promoter | HIF-2a inh | TROY signal inh | KKLEB cytotox | CF NFkB block
Cc1ccc2nc(-c3cc(N)cc(N)c3)oc2c1 | 62* | -122 | 62* | 60* | -26 | -3
CC1(C(=O)NCc2ccc3c(c2)OCO3)CCN1C(=O)CC1CCCC1 (centres undefined) | -4 | 9 | -2 | 1 | 0 | 5
C[C@H](NC(=O)c1nc[nH]c1C(=O)NCc1ccc(CNC(=O)OC(C)(C)C)cc1)C(=O)OCc1ccccc1 | -1 | 8 | 7 | 57* | 3 | 2
COc1ccc2nc(SCCOC(=O)Nc3ccc(Cl)cc3)nc(C)c2c1 | 51* | 14 | 11 | 35 | -7 | -6
Cc1cc(C(=O)COC(=O)CNC(=O)c2ccccc2)c(C)n1CC1CCCO1 (centres undefined) | 60* | 26 | -17 | 5 | 6 | -14
CC1=C(C/C=C(\C)CCC[C@H](C)CCC[C@H](C)CCCC(C)C)C(=O)c2ccccc2C1=O | 0 | 10 | 1 | 1 | -4 | 0
CC1=NOC(=O)/C1=C\c1ccc(-c2cccc(Cl)c2)o1 | 67* | 105* | 83* | 57* | -33 | 93*
CC(C)C[C@H]1CN([C@@H](CC(C)C)CN2CCCC2CN2C(=S)NC[C@@H]2Cc2ccc(O)cc2)C(=S)N1CC1CCCCC1 (some centres undefined) | 12 | 72* | -10 | -1 | 1 | 19
O=c1c(-c2ccccc2Cl)coc2c(CN3CCCCC3)c(O)ccc12 | 64* | 12 | 20 | 3 | 0 | -8
CSc1ccccc1NC(=O)C1=CC(c2cccs2)=NS(=O)(=O)N1C | 1 | 12 | -20 | 15 | -6 | 20
O=[N+]([O-])c1ccc(O)c(/C=N/Nc2ccccn2)c1 | -26 | 33 | -100 | 16 | -65* | 69*
O=C1NC(=S)S/C1=C/c1ccc(N2CCOCC2)o1 | 6 | -48 | -69 | 3 | -4 | 13
COc1ccc(/C=C2\Sc3ccc(C(=O)NCCN4CCCCCC4)cc3N(C)C2=O)cc1 | -27 | 36 | 4 | 27 | 4 | 10
Cc1ccccc1OCC(=O)Nc1sc2c(c1C#N)CC(C)(C)NC2(C)C | 31 | 8 | 10 | 7 | -7 | 10
CC(=O)c1c(C)[nH]c(C(=O)Nc2ccc(C)c(S(=O)(=O)Nc3ccc(C)cc3C)c2)c1C | 47 | 26 | 15 | 58* | 3 | -29
C=CCOc1ccc(/C=C/C(=O)OCC(=O)NCc2ccco2)cc1 | 8 | -28 | -11 | -8 | -2 | 15
CCCCCc1cc(=O)oc2c(C(CCN3CCCC(C)C3)c3ccc(N(C)C)cc3)c(OC)cc(OC)c12 (centres undefined) | 0 | 94* | -7 | 17 | -7 | 26
O=C(OCC(=O)N1CCc2ccccc2C1)c1ccc(Cl)c([N+](=O)[O-])c1 | 8 | 99* | 24 | -7 | -6 | 12
COc1ccc(C(=O)c2coc3ccc(O)cc23)cc1 | 56* | -273 | -134 | -9 | 8 | 16
Cc1[nH]c(C)c(C(=O)/C=C/c2ccc([N+](=O)[O-])cc2)c1C | 60* | -50 | -51 | 10 | -9 | 0
CC(C)Nc1nc(Cl)nc(N(C#N)CN2C(=O)c3ccccc3C2=O)n1 | 16 | 95* | -11 | 5 | 0 | 0
CN(C)S(=O)(=O)c1ccc(C(=O)NCc2nnc(SCC(=O)NCc3ccco3)o2)cc1 | -5 | 5 | 10 | -7 | 8 | -6
COCCNC(=O)COc1coc(CN2CCN(Cc3ccccc3)CC2)cc1=O | 7 | -7 | 12 | 5 | 4 | -15
Oc1ccc(-c2nccs2)cc1 | -4 | -55 | -27 | -6 | -15 | -7
O=c1c(O)cccc2cc(O)c(O)c(O)c12 | 78* | 19 | 25 | 13 | 1 | -10
SMILES | TWEAK-Fn14 inh | Peg3 promoter | HIF-2a inh | TROY signal inh | KKLEB cytotox | CF NFkB block
COc1ccccc1N1CCN(C2CCCN(C(=O)CCC(=O)N(C)C)C2)CC1 (centres undefined) | -22 | 10 | 21 | 1 | 7 | -18
C#CCOC(=O)c1ccccc1C(=O)n1nnc2ccccc21 | 55* | 27 | 9 | 36 | -28 | 39
CCOC(=O)[C@]12CCCC=C1N(Cc1cccc3ccccc13)C(=O)[C@H](CC(=O)N1CCN(C(=O)c3ccco3)CC1)C2 | 11 | x | -18 | -1 | x | x
O=C1OC(c2ccc3ccccc3c2O)(c2ccc3ccccc3c2O)c2ccccc21 | 95* | -78 | -94 | 66* | 34 | 18
Cc1ccc(N2C(N)=C(C#N)C(c3cccnc3)C3=C2CC(C)(C)CC3=O)cc1 (centres undefined) | -15 | 17 | 0 | -14 | 2 | 0
CC1=CC(C)(C)N=C(Nc2nc(C)c3cc(C)cc(C)c3n2)N1 | -54 | 61* | -11 | 25 | 18 | -13
COCCn1c(C)cc(C(=O)COC(=O)/C=C/c2ccc(OC)cc2OC)c1C | 11 | -20 | -38 | -15 | 14 | -9
CN(C)CCCN(C(=O)c1ccco1)c1nc2ccc(Br)cc2s1 | -54 | 51* | -64 | -69 | -14 | -9
CC(C)n1cnc2c(NCc3ccc(S(N)(=O)=O)cc3)nc(NCc3ccc(S(N)(=O)=O)cc3)nc21 | -12 | -11 | 4 | -8 | -3 | -12
Cc1cccc(C)c1NC(=O)CNC(=O)C1CC(=O)N(Cc2ccccc2)C1 (centres undefined) | -2 | -2 | 8 | -9 | 16 | 6
Cc1nnc(N/N=C/c2ccc([N+](=O)[O-])cc2)n1N | -12 | 2 | 1 | 55* | 6 | -8
CC1CCN(C(=O)c2ccc(NC3=C(Cl)C(=O)N(Cc4ccccc4)C3=O)cc2)CC1 | 9 | 40 | -2 | 20 | -4 | 12
CCOC(=O)c1c(NC(=O)c2nn(CC)cc2Br)sc2c1CCCCC2 | -13 | -3 | -13 | -18 | 9 | 6
Cc1cc(-n2c(SCc3ccccc3F)nc3n[nH]c(C)c3c2=N)ccc1Cl | 1 | 21 | -1 | 2 | -4 | -6
CCOC(=O)c1c(-n2cccc2)sc2c1CCCC2=O | 0 | 51* | 23 | 11 | 5 | 0
CN(C)CCN1CCN(C2CN(Cc3cn(Cc4ccc(Cl)cc4)nn3)S(=O)(=O)C2)CC1 (centres undefined) | 5 | x | 2 | 2 | x | x
CCN(c1ccccc1)S(=O)(=O)c1ccc(C(=O)Nc2ccncc2)cc1 | 16 | 29 | 17 | 14 | -9 | 2
Cc1ccc(Nc2nc(N)c3ccccc3n2)cc1C | 68* | -20 | -26 | 26 | -54* | -3
